# Reference: article PMC4336329 (PLoS ONE, 2015)
# About 14,000 (4.5%) of roughly 310,000 compounds showed an effect of 50% or more. Effects have a minus sign here. The sample holds strong results, similar compounds and a random draw of the others, so the mix is not that of the screen. Where a SMILES comes first, the peptide text is derived from it. The star is where a group is joined. PhAc = O=C(Cc1ccccc1)*; OBn = c1ccc(CO*)cc1
# Target: human ether-à-go-go-related gene (hERG) potassium channel (human, UniProt Q12809)
# Experiment: primary screen, population patch clamp on CHO cells stably expressing hERG; higher = less effect of the substance
# 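Note: peak tail current of the secondary pulse compared with the same well before compound.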
# Sequence of human ether-à-go-go-related gene (hERG) potassium channel (Q12809 whole entry, looked up): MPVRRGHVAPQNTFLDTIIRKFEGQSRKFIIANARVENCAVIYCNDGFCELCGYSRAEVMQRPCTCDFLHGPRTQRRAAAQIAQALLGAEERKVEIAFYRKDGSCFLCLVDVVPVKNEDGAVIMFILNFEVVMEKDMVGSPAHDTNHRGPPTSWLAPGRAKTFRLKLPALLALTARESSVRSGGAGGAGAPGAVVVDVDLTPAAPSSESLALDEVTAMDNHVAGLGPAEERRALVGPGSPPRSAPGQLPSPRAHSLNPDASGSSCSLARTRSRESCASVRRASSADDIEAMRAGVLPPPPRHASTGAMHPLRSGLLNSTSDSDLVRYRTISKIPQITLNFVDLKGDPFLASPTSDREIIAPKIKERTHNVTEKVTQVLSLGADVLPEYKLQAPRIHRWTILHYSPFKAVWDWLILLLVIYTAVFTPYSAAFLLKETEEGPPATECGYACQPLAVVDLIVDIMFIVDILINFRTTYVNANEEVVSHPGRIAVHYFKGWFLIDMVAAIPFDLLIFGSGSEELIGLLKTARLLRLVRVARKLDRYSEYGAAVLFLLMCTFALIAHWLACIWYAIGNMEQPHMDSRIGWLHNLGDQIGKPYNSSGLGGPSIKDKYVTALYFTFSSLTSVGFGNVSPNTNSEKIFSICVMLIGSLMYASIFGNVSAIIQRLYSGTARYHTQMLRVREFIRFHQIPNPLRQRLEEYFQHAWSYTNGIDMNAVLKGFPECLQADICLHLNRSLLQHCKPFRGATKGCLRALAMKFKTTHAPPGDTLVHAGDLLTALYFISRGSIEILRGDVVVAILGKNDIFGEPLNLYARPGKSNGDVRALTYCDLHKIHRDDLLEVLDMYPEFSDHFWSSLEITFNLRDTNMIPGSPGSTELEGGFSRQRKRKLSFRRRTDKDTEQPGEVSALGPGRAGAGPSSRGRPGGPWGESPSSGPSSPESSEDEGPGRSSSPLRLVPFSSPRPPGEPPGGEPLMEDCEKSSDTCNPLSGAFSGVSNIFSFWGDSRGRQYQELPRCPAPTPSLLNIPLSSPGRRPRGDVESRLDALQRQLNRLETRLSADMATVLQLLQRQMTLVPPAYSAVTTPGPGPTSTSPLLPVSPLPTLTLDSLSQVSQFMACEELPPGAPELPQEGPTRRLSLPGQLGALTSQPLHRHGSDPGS
row,Compound,"hERG current change (%, negative = inhibition) at 10uM"
1,CC(C)c1ccc(S(=O)(=O)N2CCN(CC(=O)Nc3ccc4c(c3)OCO4)CC2)cc1,-13.9%
2,O=C(COc1ccccc1)N1CCN(C(=O)c2cccc(F)c2)CC1,-7.92%
3,Clc1ccc(-c2csc(N3CCc4ccccc4C3)n2)cc1,14.3%
4,CCOc1ccc(-n2c(SCC(=O)Nc3nccs3)nnc2-c2ccoc2C)cc1,-56.1%
5,Cc1cccn2c(=O)c(/C=C(\C#N)S(=O)(=O)c3ccccc3)c(N3CCN(Cc4ccccc4)CC3)nc12,-4.68%
6,Cc1ccc(Nc2c(-c3ccco3)nc3ccccn23)cc1,2.78%
7,Cc1cc(S(=O)(=O)Nc2ccc(C(=O)NCC3(N4CCCCC4)CCCCC3)cc2)ccc1F,-66.4%
8,CCOc1ccccc1Nc1cc(C)nc2ccc(C)cc12,-70.1%
9,Fc1ccccc1CNc1ncnc2sccc12,11.9%
10,Cc1cc(C)c2oc(=O)cc(CN3CCN(Cc4ccccc4)CC3)c2c1,-33.2%
11,CN(C1CCCC1)C1CCN(C(=S)Nc2cc(F)cc(F)c2)CC1,-42%
12,CCOC(=O)C1(CCOc2ccccc2)CCN(Cc2ccc(OCCO)cc2)CC1,-77.9%
13,O=C1c2ccccc2S(=O)(=O)N1CCOc1ccc(F)cc1,-27.6%
14,Cc1csc(N2CCCC2c2nc3cc(C(F)(F)F)ccc3n2CCOCCO)n1 (stereo not drawn),-69.1%
15,C1CCc2nc3c(nc2C1)CCCC3,-10.7%
16,O=C(c1cccc(Cl)c1)C1CCCN(Cc2cccc3cnccc23)C1 (stereo not drawn),-32.7%
17,CCCNC(=O)CCc1c(C)nc2c(c(C)nn2-c2ccccc2)c1C,0.304%
18,COc1ccc2[nH]c(CN3CCC(CO)(CCOc4ccccc4)CC3)c(C)c2c1,-45.3%
19,COc1ccc(NC(=O)CCNS(=O)(=O)c2ccc(NC(C)=O)cc2)cc1Cl,22.8%
20,CN(C)c1ccc(C(=O)c2ccccc2C(=O)O)c(O)c1,12.7%
21,O=C(c1cn[nH]c1)c1cc(F)ccc1O,-2.62%
22,COC(=O)c1ccc(CSc2nnc3c(Cl)cc(Cl)cn23)o1,10.9%

row,Compound,"hERG current change (%, negative = inhibition) at 10uM"
1,Fc1ccc(CN2CCC(Cc3ccccc3)CC2)cc1F,2.03%
2,O=C(CN1C(=O)NC2(CCc3ccccc32)C1=O)c1ccc(F)cc1 (stereo not drawn),-57.4%
3,CCOc1cc(N2CCOCC2)c(OCC)cc1NC(=O)COC(=O)c1cc2ccccc2cc1O,-11.7%
4,Cc1ccc2[nH]c(-c3cccc(N)c3)cc2c1,18.4%
5,CC[C@H](C)[C@H](NC(=O)[C@H](Cc1ccc(O)cc1)NC(=O)[C@@H](N)C(C)C)C(=O)N[C@@H](Cc1cnc[nH]1)C(=O)N1CCC[C@H]1C(=O)N[C@@H](Cc1ccccc1)C(=O)O,4.75%
6,Cc1sc2nc(C(C)C)nc(SCC(=O)NCc3ccco3)c2c1C,2.82%
7,CCOc1ccc(C(c2nnnn2C(C)(C)C)N2CCN(C(=O)c3ccco3)CC2)cc1 (stereo not drawn),-69.3%
8,CCN(CC)CC(O)CN(c1ccccc1)S(=O)(=O)c1ccc2ccccc2c1.Cl (stereo not drawn),-80.2%
9,S=c1[nH]c2ccccc2n2c(=S)[nH]nc12,5.26%
10,Cc1cc(OC(=O)c2ccc(S(=O)(=O)N(C)C)cc2)c([N+](=O)[O-])c(=O)[nH]1,10.6%
11,O=C(NC(CC(=O)N1CCN(c2ccc([N+](=O)[O-])cc2)CC1)c1ccccc1)c1ccccc1Cl (stereo not drawn),-85.3%
12,OCC1(Cc2ccc(Cl)cc2)CCN(Cc2ccc(Oc3ncccn3)cc2)CC1,-74.1%
13,CCS(=O)(=O)Nc1ccc(C2=NN(C(=O)c3ccco3)C(c3cccc(F)c3)C2)cc1 (stereo not drawn),-32.4%
14,CCOC(=O)N1CCN(C(=O)CCN2C(=O)COc3ccccc32)CC1,0.87%
15,Cc1ccc(C)c(NC(=O)CCN2CC(C)OC(C)C2)c1 (stereo not drawn),1.59%
16,Cc1ccc(S(=O)(=O)N2CCN(C(=O)COC(=O)c3ccccc3Cl)CC2)c(C)c1,-12.5%
17,O=C(Nc1nc2n(n1)C(c1ccc(F)cc1)CC(c1ccccc1)N2)c1ccco1 (stereo not drawn),-57.4%
18,Cc1ccc(C)c(NC(=O)CN(C)C(=O)CN2C(=O)C3CCCCC3C2=O)c1 (stereo not drawn),10%
19,CCn1c(SCc2ccc(C#N)cc2)nnc1-c1cccc(Cl)c1,-73.6%
20,Cc1ccc(S(=O)(=O)N2CCCC(C(=O)N3CCN(c4ccccc4)CC3)C2)cc1 (stereo not drawn),-46.5%
21,CCCC1(CCC)C(=O)NC(=NCc2ccccc2)NC1=O,12.7%
22,CN1CCC(O)(c2ccc(Cl)cc2)C(C(=O)c2ccc(Cl)cc2)C1 (stereo not drawn),-67.7%

row,Compound,"hERG current change (%, negative = inhibition) at 10uM"
1,COCCCNC(=O)CSc1ccc(Cl)cc1,2.32%
2,NS(=O)(=O)c1cccc(NC(=O)COC(=O)C2(c3cccc(F)c3)CCCC2)c1,-6.66%
3,O=C(COc1coc(CN2CCN(c3ccccc3)CC2)cc1=O)NC1CCCC1,-13.6%
4,O=C(COc1ccccc1)OC(C(=O)c1ccccc1)c1ccccc1 (stereo not drawn),16.5%
5,Nc1cc(-c2ccccc2)ccc1O,22.5%
6,O=C(O)c1cccnc1Cl,10.7%
7,COc1ccc(S(=O)(=O)N2CCOCC2)cc1NC(=O)COC(=O)C1CCC1,-6.23%
8,O=C(N/N=C/c1cc([N+](=O)[O-])cc([N+](=O)[O-])c1O)C(O)(c1ccccc1)c1ccccc1,-4.37%
9,Cc1c(N)c(C(C)(C)C)cc(C(C)(C)C)c1[N+](=O)[O-],0.751%
10,COc1ccccc1CN(CC(=O)NCc1ccc2c(c1)OCO2)C(=O)c1ccc2c(c1)OCCO2,-28.4%
11,Nc1ccccc1SCC(=O)Nc1ccc2c(c1)OCCO2,3.12%
12,CN1CCN(C(CNS(=O)(=O)c2ccc(Cl)cc2)c2cccnc2)CC1 (stereo not drawn),-55.6%
13,O=C(C1CCN(C2CCN(Cc3ccc4c(c3)CCO4)CC2)CC1)N1CCCC1,-43%
14,FC(F)Sc1ccc(-n2c(-c3ccc(Cl)cc3)c[n+]3c2CCC3)cc1.[Br-],-92.6%
15,Cc1ccc(C(=O)Cn2c(=N)n(CCN3CCOCC3)c3ccccc32)cc1.[Br-],-59.9%
16,O=S(=O)(Cc1ccccc1Cl)NCc1ccccc1,7.02%
17,COCCN1C=C(C(=O)OC)C(c2ccccc2C(F)(F)F)C(C(=O)OC)=C1,-8.36%
18,Cc1occc1-c1nnc(SCC(=O)N2CCCCC2)o1,-8.31%
19,Cc1cc(=O)n(C)c(=O)n1CCCCCCN1CCCC1.O=C(O)C(=O)O,8.96%
20,CS(=O)(=O)N(CC(=O)NCc1cccnc1)Cc1ccc(Cl)cc1,-30.1%
21,Cc1ccc(C(c2sc3nc(C)nn3c2O)N2CCN(C(=O)c3ccco3)CC2)cc1 (stereo not drawn),-31.4%
22,Cc1cc(OCC(=O)NC2CCS(=O)(=O)C2)c2c3c(c(=O)oc2c1)CCC3 (stereo not drawn),-3.87%

row,Compound,"hERG current change (%, negative = inhibition) at 10uM"
1,CCc1ccc(OCC2c3cc(OC)c(OC)cc3CCN2C(C)=O)cc1 (stereo not drawn),-11.5%
2,O=C(CNC(=O)Cc1ccccc1)NCC(=O)OCc1ccccc1 (PhAc-Gly-Gly-OBn),12.4%
3,CC(C)(C)NS(=O)(=O)c1ccc(CCC(=O)NCc2ccco2)cc1,2.7%
4,Cc1ccc(C(=O)N2CCN=C2SCc2ccc([N+](=O)[O-])cc2)cc1C,2.84%
5,O=C(CSc1nc2cc([N+](=O)[O-])ccc2n1-c1ccc(F)cc1)NC1CCS(=O)(=O)C1 (stereo not drawn),-52.6%
6,O=C(Nc1ccc(OC(F)F)cc1)c1cc(S(=O)(=O)N2CCCCC2)ccc1N1CCOCC1,-65.8%
7,O=C(COc1ccc(S(=O)(=O)NC2CCCCC2)cc1)NC1CC1,3.4%
8,COc1ccccc1NC(=O)CSc1nnc(COc2ccc(Cl)cc2)n1Cc1ccco1,-12.7%
9,Oc1ccccc1-c1nc(N2CCN(Cc3ccccc3)CC2)c2ccccc2n1,10.5%
10,O=C(CNC(=O)c1ccco1)Nc1ccncc1,-5.14%
11,COc1cccc(OCC(O)CN2CCN(c3ncccn3)CC2)c1.Cl (stereo not drawn),-11%
12,O=C(Cc1c(F)cccc1Cl)NC1CCN(Cc2ccccc2)CC1,-0.715%
13,COc1ccc(N2C(=S)NC(C)(C)CC2(C)c2ccc(OC(C)=O)cc2OC(C)=O)cc1 (stereo not drawn),6.26%
14,COCCNC(=S)Nc1ccc2nc(N3CCCC3)cc(C)c2c1,-71.6%
15,CCCn1c(N2CCN(C(=O)Nc3ccc(Cl)cc3)CC2)nc2ccccc21,-16.8%
16,CCCN1CCC(NC(=O)Nc2cc(Cl)ccc2OC)CC1,-19.1%
17,COc1ccc(-c2ccc(-c3noc(-c4ccccc4C)n3)c(OC)n2)cc1,6.35%
18,CCN1CCN(S(=O)(=O)c2cccc3nsnc23)CC1,-5.57%
19,CS(=O)(=O)N1N=C(c2ccc3nccnc3c2)CC1c1ccccc1 (stereo not drawn),-7.62%
20,COc1ccccc1N1CCN(C(=O)CCNC(=O)Cn2ccc3ccccc3c2=O)CC1,2.62%
21,CN1C(=O)/C(=C/c2ccccc2OCc2cccc(F)c2)N(C)C1=S,6.02%
